For 97 compounds, inhibition results are on record in PubChem BioAssay AID1117319 (Southern Research Institute, 2015).

The whole screen tested about 260,000 compounds, of which about 1,500 (0.58%) were called active. Inconclusive results (about 5%) are left out. These entries were drawn from the full list. Entries with a potency or affinity are not part of this list. A number with no mark means an inactive call.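 The calls were made as follows: active = inhibition above a set limit at one or more doses, reproduced on every date tested; inconclusive = results disagree between test dates, or hit never tested in dose response; inactive = the rest.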

The target of this assay is Virion infectivity factor (Human immunodeficiency virus type 1 group M subtype B (isolate BH10)) + Virion infectivity factor (Human immunodeficiency virus type 1 group M subtype B (isolate BRU/LAI)) + Virion infectivity factor (Human immunodeficiency virus type 1 group M subtype B (isolate PCV12)) + Virion infectivity factor (Human immunodeficiency virus type 1 group M subtype B (isolate HXB2)) + DNA dC->dU-editing enzyme APOBEC-3G (Homo sapiens) (UniProt P69720+P69721+P69722+P69723+Q9HC16). As to the kind of experiment: HIV-1 Vif–A3G interaction blockers – biochemical, TR-FRET, GST-Vif 1-94, biotin-A3G peptide, dose response retest, primary screen (AID 1117319).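 Also: Vif residues 1-94 fused to GST binding biotinylated APOBEC3G peptide 110-148; 0% = full assay without inhibitor and 100% = GST in place of GST-Vif.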 The conditions noted are these: TR-FRET GST-Vif / biotin-A3G peptide binding; active compounds read high.
Broadly, the inhibition is the drop in the measured response relative to a control, in per cent. `CN1CCN(C(=O)c2cc3c(C(F)(F)F)nn(C)c3s2)CC1`: the inhibition was 6.37%.

Turning to `O=C(COc1ccc(Cl)cc1Cl)N(Cc1ccco1)C1CCS(=O)(=O)C1` (configuration not stated), the inhibition is -2.82%.

On to `O=C(Cc1c(F)cccc1Cl)N1CCN(S(=O)(=O)c2cccc(F)c2)CC1`, for which the inhibition was -1.72%.

For `O=C(C1CCCCC1)N1CCc2ccccc21`, the inhibition is 3.73%.

Turning to `O=C(O)C1CC=CCC1C(=O)N1CCc2ccccc21` (configuration not stated), the inhibition is 23.4%.

Regarding `CCN(CC)S(=O)(=O)c1ccc(OCC(=O)NC(=O)Cc2ccccc2)c([N+](=O)[O-])c1`, the inhibition was 1.51%.

Consider `C=C(c1ccc(OC)cc1)c1ccc(OC)cc1`, for which the inhibition was 13.2%.

With `O=C(c1ccccc1)c1ccc(OCCO)cc1`, the inhibition was -4%.

Consider `CC1(C)CC(=O)C(C=NCCCN2CCOCC2)=C(O)C1`, for which the inhibition is -5.25%.

Turning to `CCc1cc2ccc(OC)cc2nc1SCC(=O)NNC(=O)c1ccco1`, the inhibition is -10%.

For `Cc1ccc(NC(=S)N(CCCN2CCOCC2)Cc2ccco2)cc1C`, the inhibition is -0.03%.

For the compound `CN(C)c1ccc(/C=C2\C(=N)N3C(=NC2=O)Sc2cc(S(C)(=O)=O)ccc23)cc1`, the inhibition was -44.5%.

`COc1ccc(/C=C2/C(=N)N3C(=NC2=O)Sc2cc(S(C)(=O)=O)ccc23)cc1OC`: the inhibition is -1.27%.

With `O=C(NCc1nnc(SCC(=O)N2CCc3ccccc32)o1)c1ccco1`, the inhibition was 1.79%.

Take `Cc1cccc(NCC(=O)N/N=C\c2c[nH]c3ccccc23)c1`: the inhibition is 21.4%.

As to `Cc1nc(N)sc1C(=O)N/N=C/c1cccnc1`, the inhibition was 3.64%.

In the case of `Cc1ccc(Nc2ncc3c(n2)CC(c2ccco2)CC3=O)c(C)c1` (configuration not stated), the inhibition is 18.1%.

Turning to `Cc1cccc(Nc2ncc3c(n2)CC(c2ccco2)CC3=O)c1` (configuration not stated), the inhibition is 3.03%.

On to `O=C(CSc1nnnn1-c1ccccc1)Nc1ncc2c(n1)CC(c1ccccc1)CC2=O` (configuration not stated), for which the inhibition is 2.52%.

`CCC(=O)Nc1ncc2c(n1)CC(c1ccco1)CC2=O` (configuration not stated): the inhibition is 31.8%.

Regarding `CC(C(=O)NC1=NCCS1)(C(F)(F)F)C(F)(F)F`, the inhibition is -4.2%.

As to `COc1ccc(CCNC(=O)CCCc2ccccc2)cc1OC`, the inhibition is 1%.

`Cc1ccc(C)c(OCC(=O)Nn2c(C)nc3ccccc3c2=O)c1`: the inhibition was -5.76%.

For the compound `C=CCn1c(C)c(C(C)=O)c(N2CCOCC2)nc1=S`, the inhibition was 5.16%.

Take `C=CCn1c(C)c(C(C)=O)c(N2CCCC2)nc1=S`: the inhibition was 1.72%.

For `O=C(NCC1CCCO1)c1ccc2nc(N3CCCCC3)sc2c1` (configuration not stated), the inhibition was 1.36%.

On to `CC(Oc1ccc(Br)cc1)C(=O)Nc1ccncc1` (configuration not stated), for which the inhibition is -0.96%.

With `COc1ccc(CNC(=O)c2cc(=O)c3ccccc3o2)cc1`, the inhibition is 4.03%.

In the case of `O=C(NNc1nc2c(F)cccc2s1)c1cc(=O)c2ccccc2o1`, the inhibition was 21.6%.

`O=S(=O)(c1cccc(F)c1)N1CCN(C(=S)NCc2ccccc2)CC1`: the inhibition is -4.04%.

On to `O=C(OCc1csc(-c2ccccc2)n1)c1ccc(O)cc1`, for which the inhibition is -8.63%.

In the case of `O=C1c2ccccc2C(=O)N1CCCCON1C(=O)c2ccccc2C1=O`, the inhibition is -9.96%.

As to `O=C1c2ccccc2C(=O)N1CCCON1C(=O)c2ccccc2C1=O`, the inhibition was -6.06%.

As to `CCC(C)NC(=O)C(Cc1ccccc1)NS(=O)(=O)c1ccc2c(c1)CCC(=O)N2` (configuration not stated), the inhibition was -0.93%.

In the case of `CC(C)=CC(=O)NCc1c(Cl)cccc1-n1cccc1`, the inhibition was -7.14%.

`CCC(=O)NCc1c(Cl)cccc1-n1cccc1`: the inhibition was -0.31%.

`CC(C)(C)c1cc(CCC(=O)N2CCNCC2)c(C(C)(C)C)cc1O`: the inhibition was -5.87%.

On to `O=C(c1cccc(-n2cccc2)c1)N1CCN(S(=O)(=O)c2ccccc2Br)CC1`, for which the inhibition was -0.78%.

Turning to `Cc1ccc(S(=O)(=O)N2CCN(C(=O)c3cccc(-n4cccc4)c3)CC2)cc1`, the inhibition is 13.6%.

Regarding `CCc1cccc2c(SCC(=O)NCC3CCCO3)nc(-c3ccc(F)cc3)nc12` (configuration not stated), the inhibition was -2.63%.

As for `O=C(NCCn1cc(SCc2ccccc2F)c2ccccc21)c1c(F)cccc1F`, the inhibition is 23.7%.

For `CSc1ccc(/C=N/n2c(C)cc(C)cc2=O)cc1`, the inhibition is -2.42%.

Turning to `CCN(CC)c1ccc(/C=N/N2C(=O)c3ccccc3C2=O)cc1`, the inhibition was 0.19%.

For `CC(C(=O)OCC(=O)N(C)C1(C#N)CCCCC1)N1C(=O)c2ccccc2C1=O` (configuration not stated), the inhibition is -0.19%.

On to `O=C1c2ccccc2CC1Sc1nnc(-c2ccncc2)o1` (configuration not stated), for which the inhibition was 8.68%.

As for `Fc1ccc(CSc2nnc(-c3ccccn3)o2)cc1`, the inhibition was -5.79%.

On to `COc1ccc(N=C2SC(C(=O)Nc3ccc(C(=O)O)cc3)CC(=O)N2Cc2cccs2)cc1` (configuration not stated), for which the inhibition was -11.4%.

Turning to `Cc1ccc(C)c(NC(=O)C2CCN(S(=O)(=O)c3ccc4c(c3)NC(=O)CO4)CC2)c1`, the inhibition is -1.93%.

With `Cc1ccc(C(=O)CSc2nnc(-c3ccco3)n2C)cc1`, the inhibition is 11.4%.

As for `COc1ccc(C(=O)CSc2nnc(-c3ccco3)n2C)cc1`, the inhibition was 7.51%.

Consider `O=C(OC(C(=O)NCc1ccco1)c1ccc(Cl)cc1)c1cccs1` (configuration not stated), for which the inhibition is 4.09%.

Consider `CC(C)(C)NC(=O)C(c1ccc(O)cc1)N(C(=O)CCC(=O)Nc1ccccn1)c1ccc(F)cc1` (configuration not stated), for which the inhibition is 16.4%.

As for `CCOC(=O)C1CCN(C(=O)Nc2ccc3nc(C)c(C)nc3c2)CC1`, the inhibition was 8.59%.

Turning to `Cc1nc2ccc(NC(=O)N3CCCCC3)cc2nc1C`, the inhibition was 1.22%.

Turning to `CCOC(=O)C1CCN(C(=O)Nc2ccc3nccnc3c2)CC1`, the inhibition was -4.96%.

For `O=C(Nc1ccc2nsnc2c1)N1CCCCCC1`, the inhibition was 21.1%.

Consider `CCn1nnnc1NC(=O)c1cc(Cl)c(OC)c(Cl)c1`, for which the inhibition was 0.23%.

In the case of `Cc1noc(C(=O)NCC2CCCO2)c1Cl` (configuration not stated), the inhibition was 2.96%.

Take `COc1ccc(-n2nnc3c(SCC(=O)OCc4ccccc4)ncnc32)cc1`: the inhibition was 0.84%.

As for `C=CCNC(=O)O/N=C/c1csc([N+](=O)[O-])c1`, the inhibition is -6.03%.

In the case of `CC(C)(C)c1ccc(C(=O)N/N=C/c2ccc(OCCCF)cc2)cc1`, the inhibition is -1.58%.

As to `CCOc1ccc(NC2=CC(=O)C(=O)c3ccccc32)cc1`, the inhibition was 3.36%.

For `CCOc1ccccc1NCN1C(=O)c2ccccc2C1=O`, the inhibition is -5.06%.

On to `O=C(NC(=S)Nc1ccccc1O)c1cccnc1`, for which the inhibition was -2.04%.

As to `COc1ccccc1NC(=O)c1oc2ccccc2c1C`, the inhibition was -8.43%.

Turning to `COc1ccc(NC(=O)c2oc3ccccc3c2C)c(OC)c1`, the inhibition is 3.61%.

Take `Cc1nn(-c2cccc(Cl)c2)nc1C(=O)Nc1cccc(C(=O)NC2CC2)c1`: the inhibition was -8.35%.

For `O=[N+]([O-])c1ccc(N=Nc2ccc(O)cc2O)cc1`, the inhibition is 27.8%.

For `Oc1ccc(N=Nc2ccc(Br)cc2)c(O)c1`, the inhibition is -5.68%.

Regarding `Oc1ccc(N=Nc2ccc3c(c2)OCCO3)c(O)c1`, the inhibition was 6.46%.

As to `O=[N+]([O-])c1cccc(N=Nc2ccc(O)cc2O)c1`, the inhibition is 5.74%.

Take `Clc1cccc(CSc2nnc(-c3c[nH]c4ccccc34)o2)c1`: the inhibition is -5.82%.

In the case of `Cc1ccc(-c2nc(C#N)c(N3CCCCC3)o2)cc1`, the inhibition is -10.2%.

As for `CC(=O)N1CCc2ccc(NC(=O)c3c(-c4c(Cl)cccc4Cl)noc3C)cc21`, the inhibition is -4.69%.

In the case of `O=[N+]([O-])c1ccc2nc(C3CCCCC3)[nH]c2c1`, the inhibition is -11.7%.

`COc1cccc(C(=O)Nc2ccc3nc(N4CCOCC4)cc(C)c3c2)c1`: the inhibition was -4.42%.

For `CN(C)/C=C/C(=O)c1ccc(Br)cc1`, the inhibition was -1.28%.

Regarding `O=C(NCCO)C1COc2ccccc2O1` (configuration not stated), the inhibition was -2.17%.

With `O=C(CSc1nnnn1C1CC1)N1CCN(c2ccccc2F)CC1`, the inhibition was -1.62%.

On to `On1nnc2c3ccccc3c3ccccc3c21`, for which the inhibition was 0.98%.

Consider `O=C(O)C1CCCCN1C(=O)c1ccc(S(=O)(=O)N2CCCCCC2)cc1` (configuration not stated), for which the inhibition was -3.6%.

Regarding `COc1cc2c(cc1OC)C(=O)CCC2`, the inhibition is -1.94%.

As to `COc1ccc2c(c1)CCCC(Br)C2=O` (configuration not stated), the inhibition is 11.8%.

For `O=C(O)c1cccc2c1C(=O)c1ccc(N3CCN(Cc4ccc5c(c4)OCO5)CC3)cc1S2(=O)=O`, the inhibition is 1.13%.

For the compound `Cc1cccc2cc(CN(CCCO)C(=O)Nc3ccc(Cl)cc3)c(=O)[nH]c12`, the inhibition is 13.2%.

Turning to `C/C(=N\NC(=O)c1cc(C2CC2)nc2ccccc12)c1ccc(C)s1`, the inhibition was 5.05%.

As to `CCC(C)C1=CC(=Nc2c(C)n(C)n(-c3ccccc3)c2=O)C=C(C(C)CC)C1=O` (configuration not stated), the inhibition is 9.76%.

Consider `CC1=CC(=Nc2c(C)n(C)n(-c3ccccc3)c2=O)C=C(C)C1=O`, for which the inhibition was 16.9%.

For `Cc1c(N=C2C=CC(=O)c3ccccc32)c(=O)n(-c2ccccc2)n1C`, the inhibition was 25%.

As for `Cc1c(N=c2c(=O)c3ccccc3c2=O)c(=O)n(-c2ccccc2)n1C`, the inhibition is 23.7%.

With `CC(=O)NC1=NN(C(C)=O)C(C)(c2cccs2)S1` (configuration not stated), the inhibition was 2.86%.

On to `Cc1cc(=O)oc2cc(NC(=O)c3ccnn3C)ccc12`, for which the inhibition was -5.65%.

For `Cc1ccc(C)c(Cn2nnc3c(=O)[nH]c(C4CCN(S(=O)(=O)c5ccc(S(=O)(=O)NC6CC6)cc5)CC4)nc32)c1`, the inhibition was -11.5%.

In the case of `O=C(CN1CCN(S(=O)(=O)c2ccc(Cl)cc2)CC1)NCc1cccs1`, the inhibition was 0.29%.

As to `O=C(CN1CCN(S(=O)(=O)c2ccc(Cl)s2)CC1)N1CCOCC1`, the inhibition is 7.26%.

Regarding `CC(C)Nc1nc(-c2ccccc2)nnc1-c1ccccc1`, the inhibition is -7.57%.

For the compound `O=C(O)/C=C/C(=O)Nc1ccc(SC(F)(F)C(F)(F)C(F)(F)F)cc1`, the inhibition is -1.48%.
